Screening data as filed in PubChem.
Many of the other results were omitted from the sample, so hits are more common in it than they were.
Pf Dd2 growth: Plasmodium falciparum Dd2 growth inhibition; P. falciparum Dd2 growth, SYBR Green, 72 h; Potency, µM (highest dose often 28.9 µM), hits mostly inhibitors; actives 4.3% (n = 120,000); AID 1347417; active = well fitted inhibition curve with a large enough effect; also: nearly all actives have a fitted effect of over 65% in size
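Readout: SYBR Green fluorescence, 485 nm excitation, 535 nm emission, after ~16 h lysis at 37C. Before that, Dd2-infected red cells (2.5% hematocrit) grew 72 h with compound, 29 uM top final concentration.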
Of the large screens only hits and unclear results are named; the others gave an inactive call.

COc1ccccc1OCCC1CCN(C(=O)Cc2c[nH]c3ccccc23)C1 (stereo not drawn)	none
Cc1ncc2c(N3CC4CCC(C3)N4CC(F)(F)F)nc3ccccc3n12	Pf Dd2 growth 5µM
COc1ccc(N2CCN(C(=O)C3CC(=O)N(c4n[nH]c5cccc(F)c45)C3)CC2)cc1 (stereo not drawn)	none
O=C(NCCc1ccc(Cl)cc1)c1nc(-c2ccc(F)cc2)c2ccccn12	none
O=C(CCN1CCCCO1)N1CCCn2nc(C(O)C3CCC3)cc2C1 (stereo not drawn)	none
CN(Cc1cccc(-c2nn[nH]n2)c1)c1cc(C2CC(N)C2)ncn1 (stereo not drawn)	none
COCCN1C(=O)c2ccccc2C(C(=O)Nc2cc(Cl)ccc2OC)C12CCCC2 (stereo not drawn)	none
COc1ccc(-c2nc(C(C)C)nc3c2CCN(C(=O)NC2CCCC2)CC3)cc1	none
Cc1cnc(C2CCN(C(=O)NC(C)C)C2)n1C(C)C (stereo not drawn)	none
CCNC(=O)NCC12CCC=C1N(C)C(=O)CC2 (stereo not drawn)	none
Cc1cccc(C(C(=O)N2CCN(CC(=O)NC(C)C)CC2)N(C)C)c1 (stereo not drawn)	none
COc1cccc(CC(=O)N[C@@H]2CN(Cc3ccccn3)C[C@H]2CN(C)C)c1	none
COc1ccc(-c2noc(N3CCC(C(=O)Nc4cccc(C)c4C)CC3)n2)cc1	none
O=C(NCc1cccs1)c1nc(-c2ccc(F)cc2)c2ccccn12	none
CCCc1cc(C(=O)N[C@@H]2CCOC[C@H]2OCCO)n(C)n1	none
N#Cc1ccc(C(=O)Nc2ccc3c(N4CCCCC4)ncnc3c2)cc1	Pf Dd2 growth 8.9µM
CC(C)CNC(=O)C1Cn2cccc2C(=O)N1Cc1ccccc1 (stereo not drawn)	none
COc1ccc(Cl)cc1-c1ccc2c(c1)C(=O)N1CC[C@H](NC(=O)C3CCCC3)C[C@H]1C(=O)N2	none
CC(=O)N1CCc2c(sc(NC(=O)CSc3ccccc3)c2-c2nc3ccccc3s2)C1	Pf Dd2 growth 2µM
Cn1nc(C(=O)NCC2(C)CCOCC2)c2ccccc21	none
CCOc1ccc(CN2C(=O)c3ccccc3Sc3ccc(C(=O)O)cc32)cc1	none
CCc1nc2c(c(-c3ccc(Cl)cc3)n1)CCN(Cc1cc(C)on1)CC2	none
O=C(c1cn(CCOc2ccccc2F)c2ccccc12)C1CCCCC1	none
O=C(NC[C@H]1O[C@@H](CO)[C@@H](O)[C@H]1N1CCN(c2ccccn2)CC1)c1ccc(F)c(Cl)c1	none
Cc1nn(-c2ccc(C(F)(F)F)cc2)c(C)c1[C@@H]1C=C[C@@H](NC(=O)Nc2ccccc2)C1	Pf Dd2 growth 11.2µM
Cc1ccc(C(=O)N[C@H]2CO[C@H]3[C@@H]2OC[C@@H]3Nc2nccc(C(C)(C)C)n2)cc1	Pf Dd2 growth 11.2µM
Cc1cccc(C)c1NC(=O)Cn1c(=O)n(CC2CCC(C(=O)NCCc3ccccc3)CC2)c(=O)c2ccccc21 (stereo not drawn)	none
O=C(O)[C@H](Cn1ccc(=O)[nH]c1=O)NC1CCC1	none
CC1(COc2ccccc2)COc2ccc(C(=O)NCc3cccs3)cc2N1 (stereo not drawn)	none
CN(Cc1ccccc1)C(=O)[C@@H]1Cc2nc[nH]c2CN1C	none
COc1ccc(OCCn2cc(C(=O)c3ccco3)c3ccccc32)cc1	Pf Dd2 growth 1µM
Cc1cc(C(=O)N2CC(F)(F)C[C@H]2c2nnc(C3CC3)o2)c(C)o1	none
O=C(N[C@@H]1CCN(C(=O)c2n[nH]c3c2CCC3)C[C@H]1O)c1cccnc1	none
CN1CC(=O)N(c2ccccc2F)Cc2c1ncnc2N1CCC(c2ccccc2)CC1	none
OCc1ccc(CN2Cc3[nH]cnc3C[C@H]2c2nc(-c3ccncc3)no2)o1	Pf Dd2 growth 14µM
CN(C)c1ccc(CN[C@H]2C[C@H]3C(=O)NC[C@@H](CCC(=O)N4CCC(O)CC4)N3C2)cc1	none
O=C1Nc2ccccc2CN(Cc2ccc(Cl)cc2)C12CCNCC2	Pf Dd2 growth 7.1µM
COCC(=O)N[C@H]1CO[C@H]2[C@@H]1OC[C@@H]2Nc1nccc(-c2cccc(F)c2)n1	none
C=CCN1CCN(C(=O)[C@@H]2C[C@@H](O)CN2C2CCN(C(=O)c3cccc(OC)c3)CC2)CC1	none
CC(C)NC(=O)c1nc(-c2cccc(C(F)(F)F)c2)c2ccccn12	none
Cc1nccn1CC(=O)N[C@@H]1CN(Cc2ccccn2)C[C@H]1CO	none
CC(C)CCN1CCC2(CC1)NC(=O)c1ccccc1O2	none
CCC(C)NC(=O)c1sc2nc(C)c(C(=O)Nc3ccc(C)cc3C)c(-c3ccccc3Cl)c2c1N (stereo not drawn)	Pf Dd2 growth 3.2µM
Cc1ccc(-c2ccc3nnc(CNC(=O)c4cccc(N(C)C)c4)n3n2)cc1	none
O=C1NC(C(=O)NCc2ccc3c(c2)OCO3)Cn2cccc21 (stereo not drawn)	none
CN(Cc1ccccc1)C1CCOc2ccccc21 (stereo not drawn)	none
Cc1nn2c(c1-c1ccccc1C(C)C)N(C(=O)C1CCOCC1)CCC2	none
COc1ccc2cc(CN3CCC(N(C)C)C3)c(-c3cccc(C)c3)nc2c1 (stereo not drawn)	Pf Dd2 growth 11.2µM
COc1ncccc1CN1CCC2(CC1)OC(=O)N(Cc1ccccc1C#N)C2(C)c1ccccc1 (stereo not drawn)	Pf Dd2 growth 4.5µM
Cc1cc(C(=O)Nc2ccc(-n3c(C)nc4ccccc4c3=O)cc2)ccc1[N+](=O)[O-]	none
Cc1ccc(CC(=O)N2CCCN(c3cc(-c4ccc(C)c(C)c4)[nH]n3)CC2)cc1	none
O=C(C1CCCO1)N1CCc2c(n(Cc3cccnc3)n(-c3ccccc3)c2=O)C1 (stereo not drawn)	none
O=C1NCc2ccccc2CC12CCCN(Cc1c(Cl)cncc1Cl)C2 (stereo not drawn)	none
COC[C@H]1CCCN1Cc1nc(C2(O)CCN(C)CC2)cs1	none
CC(C)(C)OC(=O)N1CCC(c2c(C(=O)NCc3cccc(Cl)c3)cnn2-c2ccc(F)cc2)CC1	Pf Dd2 growth 11µM
CCOC(=O)C1CCCN(C(=O)Cn2ncc3c4ccccc4n(C)c3c2=O)C1 (stereo not drawn)	none
CN1CC(=O)N(c2ccccc2F)Cc2c(NCc3ccc(F)cc3)ncnc21	none
COc1cccc(CNCC2(CO)C[C@@H](O)[C@@H](O)C2)c1 (stereo partly drawn)	none
CC(=O)N1CCC(N[C@H]2C[C@@H](Cc3cc(CN(C)Cc4ccccc4)on3)C2(C)C)CC1	none
COc1ccc(-c2cnc3[nH]cc(CC(=O)NCCN(C)C)c3c2)cc1	none
COCCOc1cccc(Cn2cnc(-c3ccccc3)c2-c2cnc[nH]2)c1	none
CN(C)C1CCN(C(=O)C2(N(C)CCc3ccccc3)Cc3ccccc3C2)C1 (stereo not drawn)	Pf Dd2 growth 5µM
COc1cccc(NC(=O)N2CCC[C@@H](O)[C@H](NC(=O)c3ccc(OCCN4CCCC4)cc3)C2)c1	none
COc1cc(-c2onc(C)c2C(=O)NCCCCc2ccccc2)cc(OC)c1OC	none
C#CCNC(=O)C[C@@H]1c2nc(NC(=O)c3ccc(F)cc3)sc2C[C@@H]2[C@](C)(CO)[C@H](O)CC[C@]21C	none
COC(=O)CC1c2cc(OC)c(OC)cc2CCN1C(=O)Nc1ccc(C)cc1Cl (stereo not drawn)	none
COCCCNC(=O)c1ccc2c(c1)N(Cc1ccccc1F)C(=O)c1ccccc1S2=O (stereo not drawn)	none
COc1cccc(Nc2sc(C(=O)c3ccc(Cl)cc3)c(N)c2C(=O)NCCc2ccc(OC)c(OC)c2)c1	none
O=S(=O)(c1ccc(Cl)cc1)c1nc(-c2ccccc2Br)oc1NCc1ccccc1	Pf Dd2 growth 10µM
COCCOC(=O)C1=C(C)N=C2SC=C(CC(=O)NCc3cccc(F)c3)N2C1c1ccccc1 (stereo not drawn)	none
COc1ccc(OC)c(CCNC(=O)c2cnn(-c3ccccc3Cl)c2C2CCN(C(=O)OC(C)(C)C)CC2)c1	Pf Dd2 growth 7.9µM
CCC(=O)N1CCc2c(C(=O)Nc3ccc(OC)cc3OC)cccc21	none
Cc1cccc(CNC(=O)c2ccc(Cn3c(SCc4cccc(F)c4)nc4cccnc43)cc2)c1	none
COCCN1CCN(C[C@@H]2C=C(C)[C@H](Cc3nnc(C)o3)C[C@H]2C(C)C)CC1	none
